PubChem BioAssay AID1159580 (chemical genetic matrix, 2015)
The whole screen tested about 5,500 compounds, of which about 2,000 (36%) were called active. About 18% were inconclusive and are not listed. Cut-off read from the data, not from the text of the source: active = normalized growth mostly below about 0.91 (no sharp cut-off); inconclusive = no clear call, values can overlap the other calls; inactive = mostly above about 0.92. This is one part of the list.

Assay: chemical genetic growth profiling, strain panel (AID 1159580);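 note: tested at 20 µM; growth read once vehicle control cultures reached saturation at 30 °C; 1 = growth at the plate median or of vehicle wells; lower values mean less growth of the strain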
Details: S. cerevisiae deletion strains, growth OD

Measured: normalized growth

C[C@]12CCC3C(CC[C@H]4C[C@H](OS(=O)(=O)O)CC[C@]34C)C1CCC2=O (some centres not stated)
active: locus YOR265W, strain rbl2, hits give low values 1.08 [resistant]
inactive: locus YAL021C, strain ccr4, hits give low values 1.02 | locus YAL026C, strain drs2, hits give low values 1.05 | locus YAL030W, strain snc1, hits give low values 1.05 | locus YBL061C, strain skt5, hits give low values 1.05 | locus YBR009C, strain hhf1, hits give low values 1.06 | locus YBR023C, strain chs3, hits give low values 1.05 | locus YBR171W, strain sec66, hits give low values 1.08 | locus YBR231C, strain swc5, hits give low values 1.06 | locus YBR279W, strain paf1, hits give low values 1.03 | locus YCL011C, strain gbp2, hits give low values 1.05 | locus YCL016C, strain dcc1, hits give low values 1.04 | locus YCL061C, strain MRC1, hits give low values 1.05 | locus YCL069W, strain vba3, hits give low values 1.04 | locus YCR088W, strain abp1, hits give low values 1.04 | locus YDL005C, strain med2, hits give low values 1.06 | locus YDL040C, strain nat1, hits give low values 1.04 | locus YDR001C, strain nth1, hits give low values 1.04 | locus YDR069C, strain doa4, hits give low values 1.05 | locus YDR137W, strain rgp1, hits give low values 1.05 | locus YDR159W, strain sac3, hits give low values 1.08 | locus YDR195W, strain ref2 1.06 | locus YDR297W, strain sur2, hits give low values 1.05 | locus YDR334W, strain swr1, hits give low values 1.05 | locus YDR335W, strain msn5, hits give low values 1.04 | locus YDR392W, strain spt3, hits give low values 1.07 | locus YEL003W, strain gim4, hits give low values 1.03 | locus YEL037C, strain rad23, hits give low values 1.04 | locus YEL061C, strain CIN8 (second series), hits give low values 1.05 | locus YER015W, strain faa2, hits give low values 1.05 | locus YER016W, strain bim1, hits give low values 1.04 | locus YER111C, strain swi4, hits give low values 1.06 | locus YER155C, strain BEM2 (second series), hits give low values 1.06 | locus YFR010W, strain ubp6, hits give low values 1.05 | locus YGL167C, strain pmr1, hits give low values 1.06 | locus YGL173C, strain kem1, hits give low values 1.04 | locus YGL227W, strain vid30, hits give low values 1.05 | locus YGL240W, strain doc1, hits give low values 1.04 | locus YGL253W, strain hxk2, hits give low values 1.04 | locus YHR013C, strain ard1, hits give low values 1.12 | locus YHR027C, strain rpn1, hits give low values 1.05 | locus YHR142W, strain chs7, hits give low values 1.05 | locus YJL092W, strain hpr5, hits give low values 1.05 | locus YJL095W, strain BCK1 (second series), hits give low values 1.04 | locus YJL115W, strain asf1, hits give low values 1.06 | locus YJL129C, strain trk1, hits give low values 1.11 | locus YJL154C, strain vps35, hits give low values 1.04 | locus YJL164C, strain tpk1, hits give low values 1.05 | locus YJL166W, strain qcr8, hits give low values 1.05 | locus YJL187C, strain SWE1, hits give low values 1.05 | locus YKL160W, strain elf1, hits give low values 1.03 | locus YKR026C, strain gcn3, hits give low values 1.06 | locus YKR091W, strain srl3, hits give low values 1.04 | locus YLL001W, strain dnm1, hits give low values 1.05 | locus YLL026W, hits give low values 1.05 | locus YLL041C, strain sdh2, hits give low values 1.05 | locus YLR027C, strain aat2, hits give low values 1.05 | locus YLR221C, strain rsa3, hits give low values 1.05 | locus YLR258W, strain gsy2, hits give low values 1.06 | locus YLR262C, strain YPT6 (second series), hits give low values 1.04 | locus YLR320W, strain mms22, hits give low values 1.06 | locus YLR342W, strain FKS1, hits give low values 1.06 | locus YLR357W, strain rsc2, hits give low values 1.06 | locus YLR370C, strain arc18, hits give low values 1.05 | locus YLR384C, strain iki3, hits give low values 1.05 | locus YML120C, strain ndi1, hits give low values 1.05 | locus YMR058W, strain fet3, hits give low values 1.04 | locus YMR125W, strain sto1, hits give low values 1.05 | locus YMR129W, hits give low values 1.05 | locus YMR205C, strain PFK2, hits give low values 1.07 | locus YMR231W, strain pep5, hits give low values 1.03 | locus YNL071W, strain lat1, hits give low values 1.05 | locus YNL209W, strain ssb2, hits give low values 1.04 | locus YNL248C, strain rpa49, hits give low values 1.04 | locus YNL322C, strain KRE1 (second series), hits give low values 1.04 | locus YNR049C, strain mso1, hits give low values 1.05 | locus YOR001W, strain rrp6, hits give low values 1.04 | locus YOR070C, strain gyp1, hits give low values 1.06 | locus YOR080W, strain dia2, hits give low values 1.07 | locus YOR083W, strain WHI5, hits give low values 1.04 | locus YOR106W, strain vam3, hits give low values 1.03 | locus YOR270C, strain vph1, hits give low values 1.1 | locus YOR290C, strain snf2, hits give low values 1.04 | locus YPL051W, strain arl3, hits give low values 1.05 | locus YPL078C, strain atp4, hits give low values 1.03 | locus YPL106C, strain sse1, hits give low values 1.1 | locus YPL240C, strain hsp82, hits give low values 1.04
